Test results published in PubChem BioAssay AID1159580 (chemical genetic matrix, 2015).
In all, about 5,500 compounds went through this assay and about 2,000 (36%) were called active. Not shown: some 18% with an inconclusive outcome. Cut-off read from the data, not from the text of the source: active = normalized growth mostly below about 0.91 (no sharp cut-off); inconclusive = no clear call, values can overlap the other calls; inactive = mostly above about 0.92. This is one part of the list.

Experiment: chemical genetic growth profiling, strain panel (AID 1159580);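 note: tested at 20 µM; growth read once vehicle control cultures reached saturation at 30 °C; 1 = growth at the plate median or of vehicle wells; lower values mean less growth of the strain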
Conditions: S. cerevisiae deletion strains, growth OD

Measured: normalized growth

C/C(=C\C(=O)OCCCCCCCCC(=O)O)C[C@@H]1OC[C@H](C[C@@H]2O[C@H]2[C@@H](C)[C@H](C)O)[C@@H](O)[C@H]1O
active: locus YLR113W, strain HOG1, active compounds read low 0.827
inactive: locus YAL021C, strain ccr4, active compounds read low 0.96 | locus YAL026C, strain drs2, active compounds read low 0.958 | locus YAL030W, strain snc1, active compounds read low 0.96 | locus YBL061C, strain skt5, active compounds read low 0.987 | locus YBR009C, strain hhf1, active compounds read low 0.961 | locus YBR023C, strain chs3, active compounds read low 0.979 | locus YBR171W, strain sec66, active compounds read low 0.929 | locus YBR231C, strain swc5, active compounds read low 0.938 | locus YBR279W, strain paf1, active compounds read low 0.986 | locus YCL011C, strain gbp2, active compounds read low 0.972 | locus YCL016C, strain dcc1, active compounds read low 0.967 | locus YCL061C, strain MRC1, active compounds read low 0.965 | locus YCL069W, strain vba3, active compounds read low 0.957 | locus YCR088W, strain abp1, active compounds read low 0.952 | locus YDL005C, strain med2, active compounds read low 0.973 | locus YDL040C, strain nat1, active compounds read low 0.982 | locus YDR001C, strain nth1, active compounds read low 0.956 | locus YDR069C, strain doa4, active compounds read low 0.982 | locus YDR137W, strain rgp1, active compounds read low 0.99 | locus YDR159W, strain sac3, active compounds read low 0.936 | locus YDR195W, strain ref2 0.964 | locus YDR297W, strain sur2, active compounds read low 0.988 | locus YDR334W, strain swr1, active compounds read low 0.951 | locus YDR335W, strain msn5, active compounds read low 0.963 | locus YDR392W, strain spt3, active compounds read low 0.941 | locus YEL003W, strain gim4, active compounds read low 0.969 | locus YEL037C, strain rad23, active compounds read low 0.968 | locus YEL061C, strain CIN8 (second series), active compounds read low 0.967 | locus YER015W, strain faa2, active compounds read low 0.99 | locus YER016W, strain bim1, active compounds read low 0.974 | locus YER111C, strain swi4, active compounds read low 0.93 | locus YER155C, strain BEM2 (second series), active compounds read low 0.959 | locus YFR010W, strain ubp6, active compounds read low 0.984 | locus YGL167C, strain pmr1, active compounds read low 0.973 | locus YGL173C, strain kem1, active compounds read low 0.979 | locus YGL227W, strain vid30, active compounds read low 0.965 | locus YGL240W, strain doc1, active compounds read low 1.01 | locus YGL253W, strain hxk2, active compounds read low 0.912 | locus YHR013C, strain ard1, active compounds read low 0.985 | locus YHR027C, strain rpn1, active compounds read low 0.987 | locus YHR030C, strain SLT2, active compounds read low 0.895 | locus YHR079C, strain IRE1, active compounds read low 0.919 | locus YHR142W, strain chs7, active compounds read low 0.98 | locus YJL092W, strain hpr5, active compounds read low 0.96 | locus YJL095W, strain BCK1 (second series), active compounds read low 0.965 | locus YJL095W, strain BCK1, active compounds read low 0.898 | locus YJL115W, strain asf1, active compounds read low 0.954 | locus YJL129C, strain trk1, active compounds read low 0.993 | locus YJL154C, strain vps35, active compounds read low 0.968 | locus YJL164C, strain tpk1, active compounds read low 0.98 | locus YJL166W, strain qcr8, active compounds read low 1 | locus YJL187C, strain SWE1, active compounds read low 0.976 | locus YJR066W, strain TOR1, active compounds read low 0.916 | locus YKL160W, strain elf1, active compounds read low 0.982 | locus YKR026C, strain gcn3, active compounds read low 0.931 | locus YKR091W, strain srl3, active compounds read low 0.971 | locus YLL001W, strain dnm1, active compounds read low 0.949 | locus YLL026W, active compounds read low 0.971 | locus YLL041C, strain sdh2, active compounds read low 0.965 | locus YLR027C, strain aat2, active compounds read low 0.965 | locus YLR221C, strain rsa3, active compounds read low 0.982 | locus YLR258W, strain gsy2, active compounds read low 0.968 | locus YLR262C, strain YPT6 (second series), active compounds read low 0.962 | locus YLR320W, strain mms22, active compounds read low 0.968 | locus YLR342W, strain FKS1, active compounds read low 0.953 | locus YLR357W, strain rsc2, active compounds read low 0.977 | locus YLR370C, strain arc18, active compounds read low 0.957 | locus YLR384C, strain iki3, active compounds read low 0.952 | locus YML120C, strain ndi1, active compounds read low 0.979 | locus YMR058W, strain fet3, active compounds read low 0.989 | locus YMR125W, strain sto1, active compounds read low 0.962 | locus YMR129W, active compounds read low 0.974 | locus YMR205C, strain PFK2, active compounds read low 0.896 | locus YMR231W, strain pep5, active compounds read low 0.961 | locus YNL071W, strain lat1, active compounds read low 0.989 | locus YNL183C, strain NPR1, active compounds read low 0.89 | locus YNL209W, strain ssb2, active compounds read low 1 | locus YNL248C, strain rpa49, active compounds read low 1.02 | locus YNL322C, strain KRE1 (second series), active compounds read low 0.947 | locus YNR049C, strain mso1, active compounds read low 0.951 | locus YOR001W, strain rrp6, active compounds read low 0.991 | locus YOR070C, strain gyp1, active compounds read low 0.969 | locus YOR080W, strain dia2, active compounds read low 0.948 | locus YOR083W, strain WHI5, active compounds read low 0.996 | locus YOR106W, strain vam3, active compounds read low 0.979 | locus YOR231W, strain MKK1, active compounds read low 0.904 | locus YOR265W, strain rbl2, active compounds read low 0.982 | locus YOR270C, strain vph1, active compounds read low 0.987 | locus YOR290C, strain snf2, active compounds read low 0.979 | locus YPL051W, strain arl3, active compounds read low 0.984 | locus YPL078C, strain atp4, active compounds read low 1 | locus YPL106C, strain sse1, active compounds read low 0.906 | locus YPL240C, strain hsp82, active compounds read low 0.975 | locus YPL256C, strain CLN2, active compounds read low 0.911
